Test results as given in PubChem BioAssay (NCI).
Compounds without any hit were thinned out: in the full panel of roughly 83,000, 20% have a hit.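 The endpoint reported here, percent growth, reads 100 for growth as untreated, 0 for no net growth and -100 for all cells dead.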 Activity calls are given as the source filed them. Rule for the calls: active = growth percent below 10; inactive = the rest.

Key:
Experiment in all cases: NCI-60 one-dose screen, 48 h (100 = growth as untreated, 0 = no growth, -100 = all killed)
Conditions in all cases: 10 µM unless noted
[1] = system: HCT-15 colon
[2] = system: HT29 colon
[3] = system: SNB-75 CNS
[4] = system: SNB-19 CNS
[5] = system: U251 CNS
[6] = system: PC-3 prostate
[7] = system: SK-MEL-5 melanoma
[8] = system: UACC-62 melanoma
[9] = system: LOX IMVI melanoma
[10] = system: SK-MEL-28 melanoma

Measured: growth

COC(=O)c1nc(-c2ccccc2)oc1S(=O)(=O)N1CCCC(C)C1 (stereo not given)
inactive: [1] 37.2% | [2] 56.3% | [3] 105% | [4] 91.5% | [5] 90.8% | [6] 71.6% | [7] 85.2% | [8] 84.7% | [9] 61.6% | [10] 84.9%

C/C(Cc1ccc(Cl)cc1)=C(\c1ccc(OCCN2CCCCCC2)cc1)c1ccc(OC(=O)c2ccccc2)cc1
active: [2] 6.24% | [8] -3.38% | [9] -21.8% | [10] -1.89%
inactive: [1] 14.1% | [3] 77.3% | [4] 50.3% | [5] 37.8% | [6] 19.4% | [7] 35.3%

COc1ccc(C/C(C)=C(\c2ccc(Cl)cc2)c2ccc(OCCCN(C)C)cc2)cc1
inactive: [1] 27.3% | [2] 13.6% | [3] 72.4% | [4] 86.7% | [5] 46.4% | [6] 68.7% | [7] 78.3% | [8] 94.5% | [9] 73.1% | [10] 80.8%

Cc1[nH]n(-c2cccc(Cl)c2)c(=O)c1/C=C1\C=c2ccccc2=CC1=O
active: [3] -5.52% | [5] -10.7% | [7] -82.5% | [9] -79.4%
inactive: [1] 49.9% | [2] 13.5% | [4] 31.4% | [6] 33% | [8] 82.7% | [10] 51.1%

O=C1C=C(SCCO)C(=O)c2ccccc21
inactive: [2] 95.7% | [4] 15% | [6] 62.3% | [8] 22.3% | [10] 42.9%
active: [1] -68.5% | [3] -83.9% | [5] -37.2% | [7] -98% | [9] -57.5%

Cc1ccc(OCCOCCOCCOCCOCCOc2ccc(C)n(O)c2=S)c(=S)n1O
active: [7] -32.3% | [8] -13.9% | [9] 3.58%
inactive: [1] 29% | [2] 25.7% | [3] 24.8% | [4] 16.7% | [5] 12.3% | [6] 33.3% | [10] 33.2%

CC1=C2[C@@H](CC1)[C@]1(C)O[C@@](C3CCNCC3)(C[C@H]1OC(=O)CO)[C@H]2OC(=O)/C=C/c1ccccc1
inactive: [1] 93.4% | [2] 43.2% | [3] 68.9% | [4] 90.6% | [5] 44.3% | [6] 66.6% | [7] 94.8% | [8] 93.3% | [9] 87.1% | [10] 94.1%

O=c1cc(CNc2cc(F)cc(F)c2)c2ccc(I)cc2[nH]1
active: [2] 8.99% | [3] -9.56%
inactive: [1] 32.1% | [4] 49.8% | [5] 31.8% | [6] 26.7% | [7] 18.5% | [8] 36.7% | [9] 41% | [10] 64%

CCN1C2CCC1/C(=C\c1ccccc1)C(=O)/C2=C/c1ccccc1
inactive: [1] 38.5% | [2] 42.3% | [3] 50.6% | [4] 65.5% | [5] 24.5% | [6] 47.7% | [7] 56.6% | [8] 40.1% | [9] 25.2% | [10] 77.1%

Oc1c(I)cc(I)cc1CN(Cc1ccccn1)Cc1ccccn1
active: [5] 7% | [7] -33.5% | [8] 3.88% | [9] 7.25%
inactive: [1] 21.3% | [2] 25.5% | [3] 30% | [4] 22.3% | [6] 28% | [10] 28.5%

CC(=O)c1sc(-c2ccc(F)cc2)cc1O
inactive: [1] 97.7% | [2] 105% | [3] 89% | [4] 103% | [5] 100% | [6] 93.9% | [7] 100% | [8] 100% | [9] 97.4% | [10] 110%

Nc1ncccc1O
inactive: [1] 18.7% | [2] 26.6% | [3] 121% | [4] 101% | [5] 81.4% | [6] 133% | [7] 101% | [8] 89.3% | [9] 75.2% | [10] 106%

CC(C)C1C2=C(NCCN1C(=O)c1ccncc1)C(C)(C)N(Cc1ccccc1)C2=O (stereo not given)
inactive: [1] 103% | [2] 92.8% | [3] 81.7% | [4] 101% | [5] 100% | [6] 96.1% | [7] 105% | [8] 95.6% | [9] 95.5% | [10] 114%

COc1cc(/C=C/C(=O)c2cccc(-n3cc(-c4ccc(Cl)cc4)[nH]c3=O)c2)ccc1O
inactive: [1] 37.8% | [2] 27% | [3] 50.3% | [4] 94.9% | [5] 32.4% | [6] 34.2% | [7] 68.1% | [8] 64.3% | [9] 13.1% | [10] 58.6%

CN(C)c1ccc(/C=N\NC(=O)c2ccc3nc(-c4ccc(Cl)cc4)[nH]c3c2)cc1
inactive: [1] 66.8% | [3] 97.2% | [4] 60.4% | [6] 46.8% | [7] 89% | [8] 88.2% | [9] 34% | [10] 71.9%
active: [2] 4.33% | [5] 1.62%

O=C1/C(=C/c2ccccn2)SC(=S)N1N1CCOCC1
inactive: [1] 102% | [2] 103% | [3] 90.4% | [4] 101% | [5] 98.1% | [6] 94.6% | [7] 99.2% | [8] 92.8% | [9] 97.8% | [10] 105%

COc1cc(/C=N/NC(=O)c2ccc(-n3cc(-c4ccccc4)nn3)cc2)cc(OC)c1OC
inactive: [1] 76.2% | [2] 47.8% | [3] 71.6% | [4] 58.9% | [5] 48.4% | [6] 47.5% | [7] 57.2% | [9] 36.3% | [10] 53.3%
active: [8] 9.86%

O=[N+]([O-])c1c(O)c(Cl)cc(Cl)c1Cl
inactive: [1] 99.8% | [2] 101% | [3] 98.8% | [4] 101% | [5] 97.9% | [6] 88% | [7] 98.3% | [8] 100% | [9] 94.2% | [10] 109%

COCCOC(C)C(/C=N/NC(N)=S)=N/NC(N)=S (stereo not given)
inactive: [1] 51.8% | [2] 39.5% | [3] 120% | [4] 92.8% | [5] 48.5% | [6] 27.9% | [7] 60.8% | [8] 67.1% | [9] 51.1% | [10] 90.1%

COc1ccc(C2[C@@H](c3ccccc3)C(=O)N2c2cc(OC)c(OC)c(OC)c2)cc1F (stereo not given in full)
active: [1] 8.76% | [2] -19.2% | [5] 7.17% | [7] -15.6%
inactive: [3] 66.2% | [4] 30.6% | [6] 23.8% | [8] 15.1% | [9] 19% | [10] 63.6%

Clc1ccc(-c2cc(-c3ccccc3)nc(N3CCN(CCCNc4ccnc5cc(Cl)ccc45)CC3)n2)cc1
inactive: [4] 49% | [6] 43.1% | [7] 33.2% | [8] 51%
active: [1] -25.5% | [2] -1.6% | [3] -23.9% | [5] -52.9% | [9] -95.5% | [10] -37.5%

CS(=O)(=O)Nc1cc(-c2ccc3ncnc(Nc4ccc5c(cnn5Cc5ccccc5F)c4)c3c2)cnc1Cl
active: [3] -15.7%
inactive: [1] 79.4% | [2] 51% | [4] 49.1% | [5] 46.3% | [6] 37.5% | [7] 26.3% | [8] 19.4% | [9] 25.9% | [10] 17.5%

COC1/C=C/OC2(C)Oc3c(C)c(O)c4c(O)c(c(/C=N/N(c5ccccc5)c5ccccc5)c(O)c4c3C2=O)NC(=O)C(C)=C/C=C/C(C)C(O)C(C)C(O)C(C)C(OC(C)=O)C1C (stereo not given)
inactive: [1] 41.4% | [2] 45.5% | [3] 66.9% | [4] 71.2% | [5] 41.8% | [6] 38.7% | [8] 48.3% | [9] 47.4% | [10] 39.1%
active: [7] -98.8%

CCOC(=O)c1cnn(CC(C)O)c1NC(=O)NCc1ccccc1C(F)(F)F (stereo not given)
inactive: [1] 101% | [2] 82.1% | [3] 93.6% | [4] 103% | [5] 101% | [6] 107% | [7] 102% | [8] 91.8% | [9] 100% | [10] 103%

Cc1ccc(S(=O)(=O)OC[C@]23CCC(C)(C)C[C@H]2C2=CC[C@@H]4[C@@]5(C)CCCNC(C)(C)[C@@H]5CC[C@@]4(C)[C@]2(C)CC3)cc1
inactive: [3] 86.4% | [4] 85.7% | [6] 53.9% | [7] 91.5% | [8] 89.7% | [10] 99.8%
active: [1] -50.9% | [2] -59.3% | [5] -81.1% | [9] -87.7%

COc1cc(N2C(=O)[C@H](Cl)C2c2ccc(SC)cc2)cc(OC)c1OC (stereo not given in full)
active: [1] 4.62% | [2] 1.22% | [5] 7.72% | [7] -34.3%
inactive: [3] 73.9% | [4] 30.5% | [6] 22.1% | [8] 29.5% | [9] 20.3% | [10] 65.7%

CCOC(=O)/C(=C(/C)NCC(C)C)c1cc(O)c(O)c2c(C)cc(=O)[nH]c12
inactive: [1] 29.8% | [2] 111% | [3] 78.2% | [4] 50.9% | [5] 46.8% | [6] 34.3% | [7] 43.2% | [8] 66.8% | [9] 38.1% | [10] 71%
